Unmarked numbers belong to inactive results. Active and inactive are the calls of the source.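 How the source made its calls: active means thallium flux through the channel raised or lowered by more than 3 SD from vehicle-only wells, actives on both sides; inactive means the rest.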

What all share (test): modulators of BK channel variants, profiling panel, selectivity assay, cell-based, U2OS BacMam, thallium flux, beta subunits (AID 1259406);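 further: initial slope of Thallos dye fluorescence rise after thallium is added; log ratio against the mean of 0.3% DMSO vehicle wells on the same plate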
Experiment [1] deals with F380Y. Particulars: at 30 µM.
In experiment [2] the test system is F380Y/beta1. Particulars: at 30 µM.
In experiment [3] the test system is F380Y/beta2Delta. Particulars: at 30 µM.
Experiment [4] deals with F380Y/beta4. Conditions: at 30 µM.
For experiment [5], the target named is Calcium-activated potassium channel subunit alpha-1 (Homo sapiens) + Leucine-rich repeat-containing protein 26 (Homo sapiens) (UniProt Q12791+Q2I0M4). Particulars: F380Y/Slo1WT/gamma1, at 30 µM.
Experiment [6] deals with R275C. Conditions: at 30 µM.
Experiment [7] relates to R275C/beta1. Particulars: at 30 µM.
Experiment [8] relates to R275C/beta2Delta. Conditions: at 30 µM.
Experiment [9] relates to R275C/beta4. Particulars: at 30 µM.
The test system of experiment [10] is R275C/Slo1WT/beta2. Particulars: at 30 µM.

Sequence of Calcium-activated potassium channel subunit alpha-1 (Homo sapiens) + Leucine-rich repeat-containing protein 26 (Homo sapiens) (Q2I0M4 whole entry, looked up, one chain of several): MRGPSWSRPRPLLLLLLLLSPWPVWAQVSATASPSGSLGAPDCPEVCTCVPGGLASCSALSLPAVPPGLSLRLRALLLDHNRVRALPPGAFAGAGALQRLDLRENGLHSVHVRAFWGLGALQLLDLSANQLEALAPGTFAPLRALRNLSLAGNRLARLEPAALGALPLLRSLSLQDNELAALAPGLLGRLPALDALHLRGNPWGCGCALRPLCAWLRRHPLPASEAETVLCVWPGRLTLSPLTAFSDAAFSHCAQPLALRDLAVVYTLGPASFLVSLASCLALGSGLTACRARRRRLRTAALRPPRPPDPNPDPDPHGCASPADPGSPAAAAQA

For `O=C1CSCC(=O)N1c1csc(C(F)(F)F)c1-c1ccccc1`, the log fold change Tl+ flux was -0.0223 in experiment [1]; 0.0869 (active) in experiment [2]; -0.00325 in [3]; 0.0035 in experiment [4]; 0.0169 in experiment [5]; 0.0132 in [6]. Further, the log fold change Tl+ flux in [7] was 0.122 (active); in [8], 0.0241; in experiment [9] it was 0.11 (active); in experiment [10], -0.00785.

`Cc1cc(S(=O)(=O)c2ccc(Cl)cc2)sc1C(=O)NCC(O)c1ccccc1` (stereo not given): the log fold change Tl+ flux in experiment [1] is 0.0511; in experiment [2] it was 0.0134; in experiment [3] it was 0.000794; in experiment [4], 0.0168; in experiment [5], -0.0326; in [6], -0.0286. Also, the log fold change Tl+ flux in experiment [7] was 0.095; in [8], 0.0132; in experiment [9] it was 0.0561; in experiment [10] it was -0.00987.

For `CCOC(=O)c1cc(NC(=O)CC(C)(C)CC(=O)O)ccc1N1CCCCC1`, the log fold change Tl+ flux is 0.0551 in experiment [1]; 0.0365 in experiment [2]; 0.0312 in [3]; 0.0131 in [4]; -0.0575 in experiment [5]; 0.0216 in [6]. The log fold change Tl+ flux is 0.0587 in [7], 0.0261 in [8], 0.0168 in experiment [9] and 0.00209 in experiment [10].

Take `CCSc1ccc(-c2noc(C(C)(C)C)n2)cn1`: the log fold change Tl+ flux in [1] is 0.0439; in [2], 0.0323; in experiment [3], -0.00176; in experiment [4], 0.0153; in [5], -0.00182; in experiment [6], 0.0189. Besides, the log fold change Tl+ flux in experiment [7] was 0.0241; in experiment [8], -0.0201; in experiment [9], 0.031; in experiment [10], -0.00966.

As to `N#Cc1cc(-c2ccccc2)oc1NC(=O)c1cccs1`, the log fold change Tl+ flux was -0.0586 in experiment [1]; 0.0261 in [2]; 0.0131 in experiment [3]; 0.0109 in experiment [4]; 0.0363 in [5]; 0.00241 in experiment [6]. Also, the log fold change Tl+ flux in [7] was -0.0262; in experiment [8], 0.0138; in experiment [9], -0.00555; in [10] it was 0.0278.

Turning to `CCOC(=O)c1ccc(OCC#Cc2ccc(C(F)(F)F)cn2)cc1`, the log fold change Tl+ flux was -0.0256 in experiment [1]; -0.0209 in experiment [2]; -0.0279 in experiment [3]; -0.0657 in experiment [4]; -0.0262 in experiment [5]; -0.0775 in experiment [6]. In addition, the log fold change Tl+ flux was -0.0424 in experiment [7], -0.0497 in experiment [8], -0.0346 in experiment [9] and -0.0412 in experiment [10].

As for `CCSc1n[nH]c(=S)s1`, the log fold change Tl+ flux in experiment [1] was -0.0724; in [2], 0.0129; in experiment [3] it was 0.00494; in [4], 0.00824; in experiment [5], -0.0169; in experiment [6], 0.0305. The log fold change Tl+ flux in experiment [7] is -0.0034; in experiment [8], 0.0134; in experiment [9] it was 0.0178; in [10] it was 0.00702.

Take `NC(=NOC(=O)Nc1cccc(Cl)c1)c1ccno1`: the log fold change Tl+ flux was -0.00531 in [1]; 0.0032 in experiment [2]; 0.0232 in experiment [3]; 0.000547 in experiment [4]; 0.0155 in [5]; -0.025 in experiment [6]. Besides, the log fold change Tl+ flux in experiment [7] is -0.0193; in [8] it was 0.00772; in experiment [9], 0.0126; in experiment [10], 0.0133.

For `NNC(=O)Cc1csc2nc(-c3ccccc3)nn12`, the log fold change Tl+ flux in experiment [1] was 0.0124; in [2], 0.00927; in experiment [3], 0.017; in experiment [4], 0.00133; in [5], -0.0179; in [6], 0.0143. Moreover, the log fold change Tl+ flux in [7] was 0.0323; in [8], 0.0113; in experiment [9], 0.0106; in [10], 0.0322.

Regarding `O=S(=O)(CCN1CCN(Cc2ccccc2)CC1)c1ccc(F)cc1`, the log fold change Tl+ flux in [1] was -0.000988; in [2], 0.0135; in experiment [3] it was 0.0237; in [4] it was 0.0241; in experiment [5], 0.000113; in experiment [6], 0.0486. In addition, the log fold change Tl+ flux is 0.0249 in experiment [7], 0.00728 in experiment [8], 0.0441 in [9] and -0.0289 in [10].

Turning to `Cc1c(O)nc2ccccn2c1=O`, the log fold change Tl+ flux in experiment [1] was 0.0365; in experiment [2], -0.00065; in [3], 0.0329; in [4], 0.00904; in experiment [5], 0.0423; in experiment [6], -0.0111. Also, the log fold change Tl+ flux in experiment [7] was 0.0248; in experiment [8], 0.00886; in [9] it was 0.0309; in [10], 0.0209.

For `O=c1n(-c2ccccc2)c(=O)n2n1C1CCC2C1`, the log fold change Tl+ flux was -0.0367 in experiment [1]; -0.0272 in experiment [2]; -0.00637 in experiment [3]; 0.0475 in experiment [4]; -0.00381 in [5]; 0.0483 in experiment [6]. Further, the log fold change Tl+ flux in experiment [7] is 0.0201; in [8], 0.00605; in [9], -0.0283; in [10] it was 0.0498.

Turning to `O=C(NCCSCc1ccco1)c1cncc(Br)c1`, the log fold change Tl+ flux in experiment [1] was 0.0566; in experiment [2], -0.00628; in [3] it was 0.00549; in experiment [4], 0.0375; in experiment [5], 0.0375; in experiment [6], -0.0119. The log fold change Tl+ flux in experiment [7] is 0.0315; in experiment [8], 0.0453; in experiment [9], -0.016; in [10], 0.024.
